# uPA generation: cell surface uPA generation inhibition; cell surface uPA generation assay, qHTS; Potency, µM (titrated, usually from 38.3 µM), most hits filed as inhibitors; 330,000 compounds, 0.31% hits; active means well fitted inhibition curve with a large enough effect; inconclusive means small, poorly fitted or top-dose-only effect; inactive means no such curve, though single readings can be large or run the other way; tested in mouse RAW 264.7 cells; further: nearly all actives have a fitted effect of over 55% in size
# SMN2 splice up: increases expression of the SMN2 splice variant; HEK293 SMN2-luciferase splicing reporter, luminescence, 30-36 h; Potency, µM (top dose mostly 46.1 µM), hits mostly activators; 210,000 compounds, 2.8% hits; further: nearly all actives have a fitted effect of over 55% in size
#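 HEK293 cells carry an SMN2 minigene-luciferase reporter in which exon 7 inclusion puts luciferase in frame. Cells were seeded at 2000 cells/well, attached for 10-12 hours, then exposed to compounds for 30-36 hours at 37C before ONE-Glo luminescence.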
# NPC1 promoter act: activates the NPC1 promoter; 320,000 compounds, 2.4% hits; Huh7 NPC1 promoter luciferase reporter, 24 h; Potency, µM (highest dose often 9.22 µM), actives largely listed as activators; AID 485313; further: nearly all actives have a fitted effect of over 60% in size
#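 Luminescence read-out of NPC1 promoter-driven luciferase in stably transfected Huh7 cells; compounds delivered in DMSO and left 24 h at 37C, 5% CO2, qHTS titration format.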
# FLuc counter: counter-screen for miR-21 project: firefly luciferase inhibitors or activators; P08659; purified FLuc, Km substrates, luminescence inhibition; Potency, µM (titrated, usually from 57.5 µM), hits mostly inhibitors; 360,000 compounds, 6.9% hits; further: nearly all actives have a fitted effect of over 55% in size
# Target sequence (P08659 whole entry, looked up): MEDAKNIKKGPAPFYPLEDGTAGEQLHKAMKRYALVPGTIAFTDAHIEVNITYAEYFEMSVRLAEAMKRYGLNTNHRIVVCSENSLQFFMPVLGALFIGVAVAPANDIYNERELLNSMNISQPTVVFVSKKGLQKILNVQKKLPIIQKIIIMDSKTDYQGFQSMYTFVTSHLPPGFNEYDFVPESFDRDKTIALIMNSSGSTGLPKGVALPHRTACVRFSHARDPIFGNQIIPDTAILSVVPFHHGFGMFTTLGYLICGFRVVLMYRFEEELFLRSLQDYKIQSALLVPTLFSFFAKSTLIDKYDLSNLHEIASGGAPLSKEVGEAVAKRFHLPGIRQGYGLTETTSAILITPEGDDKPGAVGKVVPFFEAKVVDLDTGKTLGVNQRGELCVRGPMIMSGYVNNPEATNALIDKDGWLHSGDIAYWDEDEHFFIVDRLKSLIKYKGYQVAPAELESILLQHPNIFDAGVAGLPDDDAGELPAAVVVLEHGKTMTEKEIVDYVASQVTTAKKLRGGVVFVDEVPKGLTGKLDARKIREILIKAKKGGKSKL
#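 Purified P. pyralis luciferase, 10 nM final, with Km-level 10 uM D-luciferin and 10 uM ATP in 50 mM Tris acetate pH 7.5, 10 mM Mg acetate, 0.01% Tween-20, 0.05% BSA; 6-point qHTS titration about 60 µM downward; luminescence read.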
# ELG1 genotox: genotoxicity induction in ELG1-luciferase HEK293T cells | HEK293T ELG1-luciferase reporter, luminescence, 16 h | Potency, µM (series often up to 46 µM), most hits filed as activators | 330,000 compounds, 1.3% hits | AID 504466; further: nearly all actives have a fitted effect of over 60% in size
#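 After overnight (16 hr) compound treatment at 37 °C, ELG1-luciferase HEK293T cells were lysed with ONE-Glo; luminescence quantified 30 min later at room temperature.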
# Rab9 promoter act: activators of Rab9 promoter; Huh7 Rab9 promoter-luciferase reporter, luminescence, 24 h; Potency, µM (titrated, usually from 9.22 µM), usual class: activators; 320,000 compounds, 2.8% hits; further: nearly all actives have a fitted effect of over 60% in size
#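 Huh7 cells stably carrying Rab9 promoter–luciferase reporter, plated 1500 cells/well, compound added after 2 h and incubated 24 h at 37 °C; luciferase luminescence then read after 10 min with detection reagent.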
# Hits are given with their value; – = inactive; ? = inconclusive; · = no result shown; [ ] = dose if it differs, or a comment. Shown are actives, neighbours in structure and some others; about 7.3% of the full set was active somewhere. Unless noted, the call rests on the fitted dose curve; in most records, active means well fitted curve in the direction sought with a large enough effect; inconclusive means small, poorly fitted or top-dose-only effect, or another doubt; inactive means no such curve, though single readings can be large; an effect the other way counts as inactive or inconclusive.
SMILES,uPA generation,SMN2 splice up,NPC1 promoter act,FLuc counter,ELG1 genotox,Rab9 promoter act
Cc1ccc(Cl)cc1N1CCN(C(=O)c2cnn(C)c2C2CCN(C(=O)OC(C)(C)C)CC2)CC1,·,·,·,–,·,·
CCOc1ccc(-c2cn3ccccc3n2)cc1[N+](=O)[O-],–,7.94µM,3.55µM,2.69µM,?,2.24µM
COc1cc2c(cc1NC(=O)c1ccc3c(c1)OCO3)oc1ccccc12,–,14µM,?,6.7µM,12µM,3.2µM
CCCCSc1nc2sc3c(c2c(=O)n1-c1ccccc1C)CC(C)(C)OC3,·,–,·,–,·,·
COc1ccc(OCc2ccc(C(=O)O)cc2)cc1,–,5.01µM,?,6.75µM,–,?
COc1ccc(NS(=O)(=O)c2cnc(N)nc2)cc1Cl,·,·,·,–,·,·
COc1ccc(NC(=O)Cn2c(SCc3ccc(C)cc3)nc3cccnc32)cc1OC,·,·,·,0.6µM,·,·
C/C(N)=C(/C#N)C(=O)CSc1nnc(-c2ccc(OC(F)F)cc2)o1,–,11µM,1.4µM,2.7µM,5.8µM,1.3µM
Cc1cccc(NC(=O)c2oc3ccccc3c2NC(=O)c2cc(=O)c3ccccc3o2)c1,·,–,·,–,·,·
Cc1cccc(Oc2ccc(NC(=O)c3ccccc3C(=O)O)cc2)c1C,–,–,–,19µM,–,–
O=C(NC1CCCCC1)c1ccc2c(c1)N(Cc1ccc(Cl)cc1)C(=O)c1ccccc1S2(=O)=O,·,–,·,–,·,·
CCOC(=O)c1c(C)[nH]c(C)c1S(=O)(=O)N1CCCC(C(=O)Nc2ccc(OC)c(OC)c2)C1 (centres undefined),·,·,·,–,·,·
CC1CCN(c2ccc(-c3cccc(NS(=O)(=O)c4ccc(F)cc4F)c3)nn2)CC1,·,·,·,1.7µM,·,·
CCOC(=O)C1CCN(C(=O)Nc2ccc3nc(-c4ccco4)c(-c4ccco4)nc3c2)CC1,–,–,–,?,–,–
COc1ccccc1C(=O)Oc1ccc(C(C)(C)C)cc1,–,–,–,6.01µM,–,–
O=C(CCOc1ccccc1)Nc1nnc(-c2ccc3c(c2)OCCO3)o1,–,–,–,10.7µM,–,–
Cc1ccc(CNC(=O)CSCc2nc(-c3ccc(Cl)cc3)oc2C)cc1,·,–,·,–,·,·
Cc1ccc(CNC(=O)C(C)n2c(=O)cc(-c3ccccc3)c3c(C)nn(C)c32)cc1 (centres undefined),·,·,·,–,·,·
S=c1nc(NCCc2ccccc2Cl)c2ccccc2[nH]1,–,·,3.2µM,–,–,3.5µM
COc1ccccc1Nc1ncccc1C(=O)O,–,–,–,–,–,–
Cc1ccc(Cl)cc1NC(=O)C1CCN(c2nc3ccccc3n3cccc23)CC1,·,·,·,–,·,·
O=Cc1ccc(-c2ccccc2C(=O)O)o1,–,·,–,–,–,–
CCOc1ccc(-c2nc(CSCC(=O)N3CCN(C(=O)c4ccco4)CC3)c(C)o2)cc1,–,–,–,19µM,–,–
COc1ccc(OC)c(S(=O)(=O)Nc2cccc(-c3ccc(N4CCCCCC4)nn3)c2)c1,–,·,–,17µM,–,–
COc1cccc(CN(C)Cc2c(O)ccc3ccccc23)c1,–,·,–,10.7µM,–,–
SMILES,uPA generation,SMN2 splice up,NPC1 promoter act,FLuc counter,ELG1 genotox,Rab9 promoter act
Cc1ccc(Cl)cc1NC(=O)c1cc2c(=O)n3cccc(C)c3nc2n1C,·,·,·,–,·,·
CCC(=O)Nc1ccccc1C(=O)C(=O)Nc1ccccc1,–,?,?,–,–,2.5µM
C/C(CC(=O)Nc1ccc(N(C)C)cc1)=N\NC(=O)c1ccc([N+](=O)[O-])cc1Cl,–,–,–,–,–,–
CC(=O)Oc1cccc(/C=C2\Sc3ccccc3C2=O)c1,–,·,–,1.7µM,–,–
Cc1sc2c(c1C)CN(C(C)(C)C)CN2C(=O)c1ccccc1,–,?,?,?,?,?
CCn1c(=N)n(CCOc2ccc(Br)cc2)c2ccccc21,·,·,·,–,·,·
COc1ccc(Cn2c(-c3ccc(OC)cc3)nc3ccccc32)cc1,–,–,–,?,–,–
O=C1C2C3C=CC(C4CC34)C2C(=O)N1/N=C/c1ccc(-c2ccc(Cl)cc2[N+](=O)[O-])o1 (centres undefined),–,–,–,–,–,–
CN(Cc1cn(-c2ccccc2)nc1-c1ccc(F)cc1)C(=O)CCC(=O)O,–,–,–,12µM,–,–
COc1cccc(/C=N/Nc2ccc(S(=O)(=O)O)cc2)c1O,·,–,–,?,–,–
Cc1cc(C)n(-c2nc(NC(C)(C)C)nc(NC(C)(C)C)n2)n1,–,–,–,–,–,–
O=C(O)c1cccc(-n2sc3ccccc3c2=O)c1,?,·,–,?,–,–
CCc1ccc(C(=O)CSc2ncn[nH]2)cc1,–,–,–,17µM,?,?
O=C(NC1CCCC1)c1cc2cc(Br)ccc2o1,–,·,3.2µM,11µM,?,2.8µM
CCCn1c(CCC(=O)Nc2cc(C(=O)OC)cc(C(=O)OC)c2)nc2cccnc21,·,–,·,–,·,·
S=c1[nH]nc(-c2ccncc2)n1/N=C/C=C/c1ccccc1,–,·,–,?,–,–
O=C(CC1S/C(=N/N=C/c2ccco2)NC1=O)Nc1ccccc1 (centres undefined),–,–,–,–,–,–
CC1=C(/C=C/C(C)=C/C=C/C(C)=C\C=O)C(C)(C)CCC1,·,–,·,·,·,·
COc1ccc(C)cc1NC(=O)Cn1cc(S(=O)(=O)Cc2ccccc2Cl)c2ccccc21,·,·,·,–,·,·
CC(C)(C)NS(=O)(=O)c1cccc(S(=O)(=O)c2cccc(S(=O)(=O)NC(C)(C)C)c2)c1,–,14µM,2.5µM,5.4µM,?,1.6µM
O=[N+]([O-])c1cccc(-c2nnc(-c3ccccc3)o2)c1,–,20µM,2.82µM,15.1µM,?,2.24µM
COc1ccc(C(=O)NNc2ncnc3c2cnn3-c2cccc(Cl)c2)cc1OC,·,·,·,–,·,·
COc1ccc2nc(SCC(=O)c3ccco3)[nH]c2c1,–,?,2.2µM,5.4µM,?,1.8µM
COc1ccc2[nH]cc(S(=O)(=O)c3ccc(C)cc3)c2c1,–,·,–,–,–,–
CS(=O)(=O)NNC(=O)c1cc2cc3ccccc3nc2s1,–,?,–,?,–,–
SMILES,uPA generation,SMN2 splice up,NPC1 promoter act,FLuc counter,ELG1 genotox,Rab9 promoter act
CC(=O)c1cccc(NC(=O)Nc2ccccc2)c1,–,·,–,12µM,–,–
COc1ccc(C(=O)NCC(c2ccco2)S(=O)(=O)c2ccc(F)cc2)cc1 (centres undefined),·,·,·,–,·,·
Oc1ccccc1C=NNC(=S)Nc1ccc(F)cc1,–,·,·,·,·,·
Cc1ccccc1OCCCCn1cnc2ccccc21,–,–,–,19µM,–,–
N#Cc1c(NC(=O)c2ccccc2)sc2c1CCCCC2,–,0.631µM,0.794µM,?,?,0.562µM
Clc1ccc(-c2cc3ncc4c(n3n2)-c2ccccc2OC4)cc1,·,–,·,–,·,·
O=C(Nc1ccc(OCC(F)(F)C(F)F)c(C(F)(F)F)c1)c1ccccc1O,–,–,–,21.3µM,–,–
O=C(CCc1ccccc1)Nc1ccc(F)cc1F,–,–,–,?,?,?
CN(C)c1ccc(CC(=O)c2nc3ccccc3s2)cc1,–,–,?,8.49µM,?,2.51µM

# Screening data: PubChem, National Center for Advancing Translational Sciences (NCATS)
